Assay [1] is described as follows: qHTS assay to identify aromatase inhibitors - cell viability counter screen (AID 743084).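 Also: cells stimulated with testosterone during compound exposure; nearly all actives have a fitted effect of over 55% in size.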 Also: potency is read from the fitted curve at half-maximal effect.
In assay [2] the target is Aryl hydrocarbon receptor (Homo sapiens) (UniProt P35869). Nature of the assay: qHTS assay to identify small molecule that activate the aryl hydrocarbon receptor (AhR) signaling pathway (AID 743085). Also: nearly all actives have a fitted effect of over 15% in size. Also: potency is read from the fitted curve at half-maximal effect.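 As to activation: HG2L7.5c1 human HepG2 liver cells with stably integrated DRE-driven firefly reporter; series mostly up to about 70 µM.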 The method in brief:
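Measured in HG2L7.5c1 cells: CellTiter-Fluor signal (30 min incubation, 37C) for viability, then luciferase luminescence (30 min, room temperature). Compound contact time was 24 h at 37C, following a 5 h pre-incubation.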

Assay [3] is described as follows: qHTS assay to identify small molecule that activate the aryl hydrocarbon receptor (AhR) signaling pathway - cell viability counter screen (AID 743086). Also: nearly all actives have a fitted effect of over 45% in size. Also: potency is read from the fitted curve at half-maximal effect. The method in brief: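 HepG2-AhR-luc (HG2L7.5c1) cells, 4000/well, were preincubated 5 h at 37C, exposed to compound in qHTS format for 24 hr at 37C, then given CellTiter-Fluor for 30 min; viability was read as fluorescence in the reporter wells.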

The target of assay [4] is Peroxisome proliferator-activated receptor gamma (Homo sapiens) (UniProt P37231). Nature of the assay: qHTS assay to identify small molecule agonists of the peroxisome proliferator-activated receptor gamma (PPARg) signaling pathway (AID 743094; active = well fitted activation curve with a large enough effect in the signal ratio in the repeat runs, not every such curve was filed as active; the % refers to the signal ratio). The method in brief:
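HEK293H PPARg-bla cells, 5 h settle at 37C/5% CO2; compound (DMSO) 17 h, 37C; B/G FRET substrate 1 h RT; fluorescence intensity read-out. qHTS format.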

Assay [5] has the same target. The assay is described as follows: qHTS assay to identify small molecule antagonists of the peroxisome proliferator-activated receptor gamma (PPARg) signaling pathway (AID 743191; calls by dose curve; also: nearly all actives have a fitted effect of over 30% in size; also: potency is read from the fitted curve at half-maximal effect). The method in brief: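 GeneBLAzer PPARg UAS-bla HEK293H cells carrying a UAS-driven beta-lactamase reporter were plated at 3000 cells/well, preincubated 5 h at 37C, then given compound for 17 h at 37C; LiveBLAzer B/G FRET substrate was read after 1 h at room temperature.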

Assay [6] in a line: qHTS assay for small molecule agonists of the antioxidant response element (ARE) signaling pathway (AID 743202; active = well fitted activation curve with a large enough effect in the signal ratio in the repeat runs, not every such curve was filed as active; the % refers to the signal ratio; also: potency is read from the fitted curve at half-maximal effect). Put shortly:
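Following a 16 h, 37 C exposure of reporter HepG2 cells (ARE-driven beta-lactamase, 2,000 cells/well) to compounds, FRET substrate was applied for 2 h at room temperature and fluorescence intensity recorded.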

The nature of assay [7]: qHTS assay for small molecule agonists of the antioxidant response element (ARE) signaling pathway - cell viability counter screen (AID 743203; calls by dose curve; also: nearly all actives have a fitted effect of over 55% in size; also: potency is read from the fitted curve at half-maximal effect). The method in brief:
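Luminescence read-out (CellTiter-Glo, 30 min at room temperature) measured cell viability in the same wells as the ARE beta-lactamase reporter. HepG2 ARE-bla cells were treated with compounds for 16 hrs at 37C/5% CO2.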

Assay [8] is described as follows: qHTS assay for small molecule activators of the heat shock response signaling pathway - cell viability counter screen (AID 743209). Also: nearly all actives have a fitted effect of over 50% in size. Also: potency is read from the fitted curve at half-maximal effect. Put shortly: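 HSE-bla HeLa; 1500 cells/well; overnight 37 C, 5% CO2; compound 5 h 37 C; LiveBLAzer B/G substrate 2.5 h RT; CellTiter-Glo 30 min RT; luminescence.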
Assay [9] in a line: qHTS assay for small molecule activators of the heat shock response signaling pathway (AID 743210; active = well fitted activation curve with a large enough effect in the signal ratio in the repeat runs, with a control signal flat, not every such curve was filed as active; the % refers to the signal ratio; also: series mostly up to about 63 µM). Put shortly: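 Heat shock element–beta-lactamase HeLa reporter cells; qHTS with compounds for 5 h at 37 C; detection by FRET substrate fluorescence after 2.5 h at RT.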
Assay [10] is described as follows: qHTS assay to identify small molecule antagonists of the peroxisome proliferator-activated receptor gamma (PPARg) signaling pathway - cell viability counter screen (AID 743194). Also: nearly all actives have a fitted effect of over 55% in size. Also: potency is read from the fitted curve at half-maximal effect. The following applies: Potency: co-treated with 50 nM rosiglitazone unless noted. Put shortly: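 PPARg-UAS-bla HEK293H cells were plated, rested 5 h at 37 C, then treated with compounds plus rosiglitazone (50 nM final) for 17 h at 37 C; viability was then read by CellTiter-Glo luminescence after 30 min at room temperature.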

“And” between values parts separate entries of the source, which are not always exact repeats. Equal entries are not always repeated. Results filed as inconclusive are left out. More than one record can exist for a structure, and the calls need not agree. The source made the active and inactive calls. Unless noted, calls follow the shape of the dose curve; as a rule, active = well fitted curve in the direction sought with a large enough effect in the repeat runs; inconclusive = weak or mixed curves; inactive = no such curve, though single readings can be large; an effect the other way counts as inactive or inconclusive.

Peroxisome proliferator-activated receptor gamma (Homo sapiens), sequence (P37231 whole entry, looked up): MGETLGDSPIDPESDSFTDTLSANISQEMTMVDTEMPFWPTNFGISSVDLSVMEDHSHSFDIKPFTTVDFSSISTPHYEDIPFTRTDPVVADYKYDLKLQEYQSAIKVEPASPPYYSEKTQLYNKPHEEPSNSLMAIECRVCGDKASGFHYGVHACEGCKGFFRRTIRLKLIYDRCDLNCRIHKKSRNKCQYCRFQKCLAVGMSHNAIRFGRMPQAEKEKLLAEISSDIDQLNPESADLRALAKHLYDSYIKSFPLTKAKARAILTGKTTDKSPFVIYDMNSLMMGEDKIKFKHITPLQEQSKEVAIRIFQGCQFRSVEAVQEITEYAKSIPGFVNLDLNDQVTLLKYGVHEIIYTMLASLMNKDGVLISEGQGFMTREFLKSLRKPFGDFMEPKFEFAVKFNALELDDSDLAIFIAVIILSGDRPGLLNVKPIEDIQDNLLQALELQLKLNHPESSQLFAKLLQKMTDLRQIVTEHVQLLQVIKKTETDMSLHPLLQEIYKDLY
Aryl hydrocarbon receptor (Homo sapiens), sequence (P35869 whole entry, looked up): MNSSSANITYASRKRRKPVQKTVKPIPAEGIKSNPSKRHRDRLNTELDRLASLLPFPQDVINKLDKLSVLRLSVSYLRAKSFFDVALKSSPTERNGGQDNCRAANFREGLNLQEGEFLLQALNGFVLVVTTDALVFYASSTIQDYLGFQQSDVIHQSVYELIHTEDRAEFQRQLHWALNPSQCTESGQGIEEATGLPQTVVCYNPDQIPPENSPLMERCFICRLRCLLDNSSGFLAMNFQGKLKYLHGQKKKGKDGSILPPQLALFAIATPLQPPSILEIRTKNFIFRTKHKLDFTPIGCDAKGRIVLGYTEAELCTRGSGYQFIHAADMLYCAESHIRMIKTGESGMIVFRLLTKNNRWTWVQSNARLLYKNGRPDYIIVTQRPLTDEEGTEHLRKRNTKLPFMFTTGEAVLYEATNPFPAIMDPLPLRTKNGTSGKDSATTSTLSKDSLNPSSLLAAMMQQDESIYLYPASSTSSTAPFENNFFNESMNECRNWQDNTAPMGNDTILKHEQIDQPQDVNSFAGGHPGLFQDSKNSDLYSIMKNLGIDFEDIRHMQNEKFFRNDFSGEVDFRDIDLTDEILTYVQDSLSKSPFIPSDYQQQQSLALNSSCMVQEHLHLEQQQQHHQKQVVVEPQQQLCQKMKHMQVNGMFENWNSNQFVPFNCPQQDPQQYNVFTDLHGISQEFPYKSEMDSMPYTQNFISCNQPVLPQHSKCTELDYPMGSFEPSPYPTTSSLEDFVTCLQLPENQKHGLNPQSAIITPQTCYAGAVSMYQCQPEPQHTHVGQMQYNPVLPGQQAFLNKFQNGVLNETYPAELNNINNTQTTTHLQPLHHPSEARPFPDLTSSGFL

Regarding `c1ccc(C2CO2)cc1` (centres undefined), the Potency entry in assay [1], in assay [2], in assay [3], in [4], in assay [5] and in assay [6] was “inactive” throughout. Moreover, the Potency entry in assay [7], in assay [8] and in [9] was “inactive” each time.

For `CCOP(=S)(OCC)OP(=S)(OCC)OCC`, the Potency result in assay [1], in assay [2], in [3], in [4], in assay [5] and in assay [7] was “inactive” throughout. In addition, the Potency entry in assay [8] and in assay [9] was “inactive” each time.

Consider `ClCC(Cl)CCl`, for which the Potency result in assay [3], in [10], in [6], in assay [7], in assay [8] and in assay [9] was “inactive” throughout.

On to `CC(C)=CC1C(C(=O)OCc2cccc(Oc3ccccc3)c2)C1(C)C` (centres undefined), for which the Potency entry in assay [1], in assay [2], in assay [3], in assay [10], in assay [7] and in [8] was “inactive” throughout. Moreover, the Potency result in [9] was “inactive”.

For `CCCCOCCOC(C)=O`, the Potency result in [1], in assay [2], in assay [3], in [4], in assay [6] and in [7] was “inactive” throughout. Further, the Potency result in assay [8] and in assay [9] was “inactive” throughout.

For the compound `CCN(CC)C(=O)C(C)Oc1cccc2ccccc12` (centres undefined), the Potency result in [1], in [4], in assay [5], in assay [10], in assay [6] and in assay [7] was “inactive” throughout. Also, the Potency entry in assay [8] and in [9] was “inactive” throughout. Besides, in assay [2], the Potency is 54.9 µM (active) and 30.6 µM (active).

For the compound `CC(C)(c1ccc(OCC2CO2)cc1)c1ccc(OCC2CO2)cc1` (centres undefined), the Potency result in [1], in assay [2], in [3], in assay [7] and in assay [8] was “inactive” throughout. In addition, the Potency in assay [10] is 55.7 µM (active).

For the compound `CC(O)CN(CC(C)O)CC(C)O` (centres undefined), the Potency entry in assay [1], in [3], in [6], in assay [7], in assay [8] and in [9] was “inactive” throughout.

Take `COc1ccc(CO)cc1`: the Potency result in assay [1], in assay [2], in assay [3], in assay [10], in [7] and in [8] was “inactive” throughout. Besides, in assay [9], the Potency result was “inactive”.

As to `CC(C)(O)C(=O)Nc1ccc([N+](=O)[O-])c(C(F)(F)F)c1`, the Potency entry in assay [1], in assay [2], in assay [3], in [7], in assay [8] and in [9] was “inactive” each time.

Turning to `C=C(C)C#N`, the Potency entry in assay [1], in [2], in assay [3], in assay [10], in assay [7] and in [8] was “inactive” in each case. Also, the Potency entry in assay [9] was “inactive”.

On to `[Cl-].[Cl-].[Cl-].[Fe+3]`, for which the Potency entry in assay [1], in [2], in [3], in assay [10], in assay [6] and in assay [7] was “inactive” in each case. Moreover, the Potency result in assay [8] and in [9] was “inactive” throughout.

On to `O=C(O)c1nn(Cc2ccc(Cl)cc2Cl)c2ccccc12`, for which the Potency entry in [1], in [2], in assay [3], in assay [7], in assay [8] and in [9] was “inactive” in each case. Besides, the Potency in assay [6] was 54.1 µM (active).

With `CCCCCCCCCC(CC)c1ccc(S(=O)(=O)O)cc1` (centres undefined), the Potency result in assay [1], in assay [3] and in [6] was “inactive” throughout. Moreover, the Potency entry in assay [8] is “inactive and 39.9 µM (active)”.

With `CCC[CH2][Sn]([Cl])([CH2]CCC)[CH2]CCC`, the Potency in assay [1] is 1.54 µM (active) and 3.06 µM (active); in assay [3], 2.17 µM (active) and 3.44 µM (active); in [10], 1.38 µM (active) and 1.1 µM (active); in [7] it was 771 nM (active) and 1.09 µM (active); in assay [8], 1.74 µM (active) and 2.75 µM (active). Moreover, the Potency result in assay [2] was “inactive”.

Consider `CCOP(=O)(O)OCC` (tested in a mixture with another compound), for which the Potency result is “inactive and 24.1 µM (active)” in assay [1]; “inactive and 30.4 µM (active)” in assay [3]; “inactive and 17.1 µM (active)” in assay [7]. Further, the Potency entry in assay [6] and in assay [8] was “inactive” each time.

`CCOC(=O)c1ccccc1N`: the Potency result in assay [1], in [2], in assay [3], in assay [4], in [7] and in assay [8] was “inactive” each time. In addition, in [9], the Potency entry is “inactive”.

Take `CN(C)c1ccccc1`: the Potency result in assay [3], in assay [10], in assay [7], in assay [8] and in [9] was “inactive” each time.

On to `CC(C)(c1ccccc1)c1ccc(O)cc1`, for which the Potency in [1] was 48.2 µM (active); in assay [7], 60.6 µM (active). Also, the Potency result in assay [2], in [4], in [5], in assay [8] and in assay [9] was “inactive” in each case.

Turning to `CCCCCCCC[N+](C)(CCCCCCCC)CCCCCCCC`, the Potency in assay [1] is 17.2 µM (active) and 4.86 µM (active) and 27.3 µM (active); in [3] it was “inactive and 24.3 µM (active)”; in assay [10], 7.75 µM (active) and 3.47 µM (active) and 5.49 µM (active); in assay [7], 12.2 µM (active) and 19.4 µM (active) and 8.63 µM (active); in assay [8], 13.8 µM (active) and 4.37 µM (active). In addition, the Potency entry in assay [2] was “inactive”.

As for `O=[N+]([O-])c1ccc(Nc2ccccc2)cc1`, the Potency is 30.9 µM (active) and 27.3 µM (active) in assay [1]; 24.5 µM (active) and 24.3 µM (active) in assay [3]; 34.4 µM (active) in [7]; “inactive and 27.5 µM (active)” in assay [8]. The Potency entry in assay [2] and in [9] was “inactive” each time.

`Clc1cccc(C(Cl)(Cl)Cl)n1`: the Potency result in assay [1], in assay [3], in assay [4], in [5], in [10] and in [6] was “inactive” throughout. In addition, the Potency result in [7], in assay [8] and in assay [9] was “inactive” each time.

Take `N#Cc1c(Cl)c(Cl)c(Cl)c(C#N)c1Cl`: the Potency in assay [1] is 1.69 µM (active) and 1.93 µM (active); in assay [3], “inactive and 21.7 µM (active)”; in assay [7] it was 10.7 µM (active) and 3.86 µM (active); in [8], 854 nM (active) and 616 nM (active). In addition, the Potency entry in [2] was “inactive”.

In the case of `O=[N+]([O-])c1ccc(Cl)c([N+](=O)[O-])c1`, the Potency in assay [1] is 6.21 µM (active) and 6.86 µM (active); in assay [3], 24.7 µM (active) and 27.3 µM (active); in [5], 8.85 µM (active) and 8.71 µM (active); in [10], 11.1 µM (active) and 9.77 µM (active); in assay [7] it was 12.4 µM (active) and 6.86 µM (active); in assay [8], 9.92 µM (active) and 4.9 µM (active). The Potency entry in [2] was “inactive”.

For `CC(C)(c1ccccc1)c1ccc(O)c(C(C)(C)c2ccccc2)c1`, the Potency in [1] was 48.1 µM (active); in assay [7], 54 µM (active) and 21.7 µM (active); in [8], 48.5 µM (active) and 24.5 µM (active). Moreover, the Potency result in [2] and in assay [3] was “inactive” each time.

For the compound `ClC(Cl)(Cl)c1ccccc1`, the Potency result in [1], in assay [2], in assay [3], in assay [6], in [7] and in [8] was “inactive” throughout. Besides, the Potency entry in assay [9] was “inactive”.

As to `C=CC(=O)OCC(CC)(COC(=O)C=C)COC(=O)C=C`, the Potency in assay [1] is 6.28 µM (active) and 6.86 µM (active); in assay [3], 31.5 µM (active) and 27.3 µM (active); in assay [10], 28.3 µM (active) and 9.77 µM (active); in assay [7], “inactive and 61.1 µM (active)”; in assay [8] it was 3.56 µM (active) and 1.55 µM (active). Further, the Potency result in [2] was “inactive”.

Turning to `CC(C)(O)C#N`, the Potency result in assay [1], in assay [2], in [3], in assay [4], in assay [7] and in assay [8] was “inactive” in each case. Also, the Potency result in assay [9] is “inactive”.

On to `c1ccc2c(c1)Nc1ccccc1S2`, for which the Potency result in [1], in assay [3], in assay [4], in assay [5], in [10] and in assay [6] was “inactive” in each case. Besides, the Potency result in assay [7], in assay [8] and in assay [9] was “inactive” in each case.

Turning to `Cc1cccc(N=Nc2ccc(N(C)C)cc2)c1`, the Potency in assay [2] is 13.9 µM (active) and 9.69 µM (active). Also, the Potency entry in assay [4], in [10], in assay [7] and in assay [8] was “inactive” each time.

As for `Cl`, the Potency entry in assay [1], in assay [2], in assay [3], in assay [10], in [6] and in assay [7] was “inactive” throughout. For the same compound, the Potency entry in assay [8] and in assay [9] was “inactive” each time.

Regarding `Oc1ccc(Cl)cc1Cc1ccccc1`, the Potency result in assay [1] is “inactive and 30.6 µM (active) and 49.2 µM (active)”; in assay [7] it was 68.6 µM (active) and 55.1 µM (active); in assay [8], 54.9 µM (active) and 45.4 µM (active) and inactive. For the same compound, the Potency result in [2], in assay [3] and in assay [4] was “inactive” each time.

The record behind these values is PubChem BioAssay (Tox21).
